The structures appear in SMILES notation. Hit rate of the full screen: of about 360,000 compounds, about 1,400 (0.39%) were called active. This excerpt belongs to a sample that is enriched for actives. Values without a mark were called inactive. No stated cut-off is given here; in the data, active means inhibition above about 21%; inactive means the rest.

For the experiment, the target named is Receptor-interacting serine/threonine-protein kinase 2 (Homo sapiens) (UniProt O43353). Briefly: NOD2-RIPK2 binding disruptors in cells, primary screen, fluorescence, CHO cells, BLA complementation (AID 624267).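 Further: 0% = vehicle only and 100% = reference blocker.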 To be noted: CHO BLA complementation NOD2-RIPK2, CCF4 ratio; at 4.98 µM; hits give high values.
Sequence of Receptor-interacting serine/threonine-protein kinase 2 (Homo sapiens) (O43353 whole entry, looked up): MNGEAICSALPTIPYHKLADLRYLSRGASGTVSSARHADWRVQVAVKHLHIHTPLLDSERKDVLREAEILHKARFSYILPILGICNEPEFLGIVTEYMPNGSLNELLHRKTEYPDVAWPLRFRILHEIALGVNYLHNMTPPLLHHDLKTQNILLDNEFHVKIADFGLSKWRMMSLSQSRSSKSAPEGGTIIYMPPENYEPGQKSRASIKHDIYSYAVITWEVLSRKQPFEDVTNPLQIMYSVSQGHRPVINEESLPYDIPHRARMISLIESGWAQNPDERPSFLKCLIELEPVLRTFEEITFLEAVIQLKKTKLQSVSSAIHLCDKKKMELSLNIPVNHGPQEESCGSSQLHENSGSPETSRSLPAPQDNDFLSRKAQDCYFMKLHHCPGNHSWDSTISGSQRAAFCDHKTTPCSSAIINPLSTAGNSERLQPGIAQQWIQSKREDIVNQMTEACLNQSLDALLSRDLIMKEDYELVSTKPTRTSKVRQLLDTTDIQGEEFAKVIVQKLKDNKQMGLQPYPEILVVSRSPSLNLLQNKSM
`COc1ccc(NC(=O)C(c2ccncc2)n2c(=O)c(-c3cc4ccccc4[nH]3)nc3ccccc32)cc1` (configuration not stated): the inhibition is 37.2% (active). For the compound `O=C1NC(=O)C2C1C(c1ccc([N+](=O)[O-])cc1)=NN2Cc1ccccc1` (configuration not stated), the inhibition was 43.2% (active).

Regarding `CS(=O)(=O)N(CC(=O)N1CCCC1)Cc1ccccc1`, the inhibition is 3.45%. To `O=C(CNC(=O)Cc1ccccc1)NCC(=O)OCC(=O)c1ccccc1Cl` belongs -8.44%; to `COc1ccc(C(CNC(=O)COc2ccc([N+](=O)[O-])cc2)N2CCCCC2)cc1` (configuration not stated), 0.77%. To `O=[N+]([O-])c1ccc(C(S(=O)(=O)Cc2ccccc2)S(=O)(=O)Cc2ccccc2)cc1` belongs -0.41%; to `CC(C=Cc1ccccc1)=NNS(=O)(=O)c1ccc([N+](=O)[O-])cc1`, 3.79%; to `COc1cccc2sc(N(CCCN(C)C)C(=O)CCS(=O)(=O)c3ccccc3)nc12`, 31.7% (active).

`O=C(O)CCC(=O)Nc1ccc(N2CCOCC2)cc1`: the inhibition was -4.21%. In the case of `Cc1cccc2sc(N(CCCN(C)C)C(=O)CCS(=O)(=O)c3ccccc3)nc12`, the inhibition is 24.6% (active). To `CSc1ccccc1NC(=O)c1cnc2sc(C)cn2c1=O` belongs -0.62%; to `Cc1cc(NS(=O)(=O)c2ccc(NC(=S)NC(=O)c3ccc(F)cc3Cl)cc2)no1`, -13%; to `CC(C)(C)OC(=O)N1CCC(NC(=O)c2[nH]cnc2C(=O)N[C@@H](Cc2ccccc2)C(=O)OCc2ccccc2)CC1`, 30.1% (active).

For the compound `Cc1ccccc1OCCOc1ccc([N+](=O)[O-])cc1/C=N/n1cnnc1`, the inhibition was 7.18%. To `COc1cc2c(cc1OC)C1C(=O)c3cc(OS(C)(=O)=O)c(OC)cc3C1N(C)C2=O` (configuration not stated) belongs 3.51%; to `CC(C)(C)c1nnc(NC(=O)C2c3ccccc3Oc3ccccc32)s1`, 13.8%; to `Cc1ccc(S(=O)(=O)Nc2ccc3c(c2)C(=O)N([C@H](C)CO)C[C@@H](C)[C@@H](CN(C)C(=O)Nc2cccc4ccccc24)O3)cc1`, -59.7%. To `O=C(NN1C(=O)C2C3C=CC(O3)C2C1=O)c1ccccc1` (configuration not stated) belongs -0.12%; to `Cn1c(SCC(=O)C(C)(C)C)nnc1-c1ccccn1`, 2.6%; to `COc1cc(C(O)c2nc(-c3cccc(C(=O)O)c3)cs2)ccc1F` (configuration not stated), -2.31%. With `O=C(/C=C/c1ccc(N2CCOCC2)cc1)c1ccccc1`, the inhibition was 30.6% (active). To `O=C(Nc1ccc(OCCO)cc1)c1csc([C@H]2C[C@H](O)[C@@H](CO)O2)n1` belongs -10.7%; to `CCCn1nc(Oc2nc(NC(C)C)nc(N(C)C)n2)ccc1=O`, -6.09%; to `COc1ccc(C)cc1NC(=O)CCS(=O)(=O)c1cccc2nonc12`, 4.16%. With `CCc1nnc(NC(=O)CSc2nc3c(c(=O)n2-c2ccccc2OC)SCC3)s1`, the inhibition was -4.66%. To `CC(C)=CCC/C(C)=C/C(=O)O` belongs 3.56%. For the compound `COCCCn1c(Cc2csc(Nc3cccc(Cl)c3)n2)nnc1SCC(=O)OC1CCCCC1`, the inhibition is -7.45%.

In the case of `COc1ccc(-c2cc(C(F)(F)F)nc(S(C)(=O)=O)n2)cc1OC`, the inhibition was 36.7% (active). To `CC(=O)c1cc(C#N)c(N2CC(C)OC(C)C2)nc1C` (configuration not stated) belongs 0.19%. To `CN1CCC[C@@H]1CCO[C@](C)(c1ccccc1)c1ccc(Cl)cc1` belongs 14.6%. `COc1cccc(-c2cnc(C(O)c3ccccc3OC)[nH]2)c1` (configuration not stated): the inhibition is -4.35%. To `Cc1ccc(C)c(NS(=O)(=O)c2c(C)[nH]c(C)c2C(=O)N2CCCCC2)c1` belongs -5.02%; to `CN(C)CCCNC(=S)N1CCC(c2nc3ccccc3[nH]2)CC1`, -7.82%.

In the case of `COc1ccccc1Oc1ccc(N2CC(C(=O)OCC(=O)c3ccc(F)cc3)CC2=O)cc1` (configuration not stated), the inhibition was -13.1%. To `COc1ccccc1C(=O)Nc1nc2nc(-c3ccccc3)cc(=O)n2[nH]1` belongs -2.48%; to `CCOc1ccc(S(=O)(=O)NCc2ccc3c(c2)OCO3)cc1C`, -3.55%. Turning to `O=C(O)c1ccc2c(c1)C(=O)N(c1ccc(/C=C/C(=O)c3ccccc3)cc1)C2=O`, the inhibition is 23.8% (active). As for `O=C(CS(=O)(=O)Cc1ccccc1)Nc1cccnc1`, the inhibition was -7.99%. Turning to `O=[N+]([O-])c1ccc(N/N=C/c2ccccc2)cc1`, the inhibition is 24.8% (active). To `COc1ccc(NC(=O)COC(=O)c2n[nH]c3ccccc23)c(OC)c1` belongs 2.43%.

Consider `O=C(CCN1C(=O)COc2ccccc21)NCCCN1CCN(c2ccc(F)cc2)CC1`, for which the inhibition was -5.53%. To `CC(=O)Oc1cccc(N2C(=O)CC(Nc3ccc(N4CCOCC4)cc3)C2=O)c1` (configuration not stated) belongs -13.9%.

In the case of `O=C(NC(=S)NC1CCSC1=O)c1ccccc1F` (configuration not stated), the inhibition is -9.93%.

In the case of `Nc1cccc2c1C(=O)N(Cc1nnc(-c3ccccc3Br)o1)C2=O`, the inhibition is 27.5% (active). To `O=C(O)CCS(=O)(=O)c1ccc(-c2ccccc2)cc1` belongs -5.35%; to `O=C(CNc1ccccc1N1CCCC1=O)Nc1cc(Cl)ccc1-n1cncn1`, 4.89%. As for `O=C(Cn1nc(C(=O)O)c2ccccc2c1=O)Nc1ccc(F)cc1`, the inhibition was -5.34%. Take `O=C(N[C@@H](Cc1ccccc1)C(=O)OCc1ccccc1)c1nc[nH]c1C(=O)N[C@@H](Cc1ccccc1)C(=O)OCc1ccccc1`: the inhibition was -4.2%.

Regarding `O=C(Cc1ccccc1)Nc1c(Cl)ccc2nsnc12`, the inhibition is -10.4%.

For `Cc1nn(C)c(C)c1C(C)NC(=O)c1ccc(OC2CCN(Cc3ccccn3)CC2)cc1` (configuration not stated), the inhibition is -7.27%. In the case of `COc1ccc2ccccc2c1CNCc1ccccn1`, the inhibition was -4.61%. To `CCOc1ccc(-c2nnc3ccc(SC)nn23)cc1` belongs 9.56%. Turning to `CC(OC(=O)CNS(=O)(=O)/C=C/c1ccccc1)C(=O)Nc1ccc(S(=O)(=O)N2CCCC2)cc1` (configuration not stated), the inhibition is -14.5%. For `Cc1c(-c2ccccc2)cn2c1-c1ccc(C)n1CC2`, the inhibition is -12.5%. To `COc1ccc(OC)c(N=Cc2c(O)[nH]c3ccccc23)c1` belongs 68.3% (active); to `NS(=O)(=O)c1cccc(NC(=O)COC(=O)c2cc([N+](=O)[O-])ccc2N2CCCC2)c1`, -11.1%. To `COC(=O)[C@]1(C)CCC[C@@]2(C)C3CC[C@]4(OC(C)=O)C[C@@]3(CCC21)CC4=NO` (some centres not stated) belongs 6.55%. `CCCc1c(C(=O)Nc2ccc(F)cc2)cnn1-c1ccccc1`: the inhibition is -3.44%. `O[C@H]1C[C@H](c2ccc(Cl)cc2)N(Cc2cccs2)C[C@@H]1n1cc(C2CC2)nn1`: the inhibition was 21.6% (active). To `COc1ccc(-c2nc3cnccn3c2NC(C)(C)CC(C)(C)C)cc1O` belongs 7.55%; to `O=C(CN1CCCCC1)N1c2ccccc2Sc2ccc(C(F)(F)F)cc21`, 1.57%. For `CC(C)(C)n1nc2c(c1NC(=O)c1ccc(S(=O)(=O)N3CCCC3)cc1)CS(=O)C2` (configuration not stated), the inhibition was 1.52%.

Take `Cc1ccc(N(C(=O)c2sc(C)nc2C)C(C(=O)NC(C)(C)C)c2ccncc2)cc1` (configuration not stated): the inhibition was -19.7%. To `CC(=O)Nc1cccc(Nc2ccc(C#N)cc2)c1` belongs 3.65%; to `O=[N+]([O-])c1c(NCCO)cc(Sc2nc3ccccc3s2)c2nonc12`, 86.9% (active); to `CN(CCC(=O)Nc1cc(S(=O)(=O)N(C)C)ccc1Cl)CC(=O)Nc1ccc(F)cc1`, -1.55%. Take `O=[N+]([O-])/C=C/c1ccc2c(ccn2Cc2ccccc2)c1`: the inhibition was 87.9% (active).

`CCn1cc(C(=O)NCC2COc3ccccc3O2)c2cc(OC)c(OC)cc2c1=O` (configuration not stated): the inhibition was -5.84%. To `COc1cccc(C(=O)NNC(=O)/C=C/c2ccccc2)c1` belongs -14.4%. To `CCN(C(=O)COC(=O)C1CCN(S(=O)(=O)c2ccc(C)c(C)c2)CC1)C1CCS(=O)(=O)C1` (configuration not stated) belongs -0.71%; to `CN1CCN(/N=C2/C(=O)Nc3ccc([N+](=O)[O-])cc32)CC1`, 1.73%. `O=S(=O)(c1ccc(OCC(O)CN2CCN(c3ccccc3Cl)CC2)cc1)N1CCOCC1` (configuration not stated): the inhibition is -2.63%. For `Cc1ccc(CS(=O)(=O)CCC(=O)NCc2ccc(F)cc2)cc1`, the inhibition was 10.2%.

For `CC(C)N(Cc1nnc(-c2ccccc2Br)o1)C(=O)c1cc(Cl)nc2ccccc12`, the inhibition was -10.3%. Consider `COc1cc2nnn(-c3ccncc3)c2cc1OC`, for which the inhibition is -0.06%. To `CCCCCNC(=O)C(c1ccc(OC)cc1)n1c(=O)c(-c2ccccc2)nc2ccccc21` (configuration not stated) belongs -13.6%; to `COCCNC(=O)C(c1ccc(C)o1)N(Cc1cccs1)C(=O)c1snc(C(N)=O)c1N` (configuration not stated), -22%. For `C[C@@H](NC(=O)c1nc[nH]c1C(=O)N1CCN(C(=O)OC(C)(C)C)CC1)c1ccccc1`, the inhibition was 1.84%. In the case of `CCc1nc2ccc(C(=O)NCc3ccc(OC)cc3)cn2c1N(CC)Cc1cccc(Br)c1`, the inhibition was 6.44%. To `C/C(=N\NS(=O)(=O)c1ccc(Cl)cc1)c1ccc(NC(=O)c2ccco2)cc1` belongs 7.02%; to `O=C(NC1=CC(=O)c2ccccc2C1=O)c1ccccc1`, 60.6% (active). To `Cc1nnc(SCC(=O)NC2CCCC2)s1` belongs -7.66%; to `CCCOC(=O)c1ccc(N2C(=O)c3ccccc3C2=O)cc1`, 1.19%. Regarding `CCCCC(CC(C)O)c1n[nH]c(=S)n1-c1ccccc1` (configuration not stated), the inhibition was -17.4%. To `C[C@H]1CN([C@@H](C)CO)C(=O)c2cc(-c3cccc(F)c3)cnc2O[C@@H]1CN(C)S(C)(=O)=O` belongs 21.8% (active); to `COc1ccc(CN2CCCCC2C)cc1OC` (configuration not stated), -10.3%. To `COc1ccc(C(C[N+](=O)[O-])n2nc(C)cc2C)cc1` (configuration not stated) belongs 26.6% (active).

The record behind these values is PubChem BioAssay AID624267 (The Scripps Research Institute Molecular Screening Center, 2012).
